TIM10 inh = growth inhibitors of TIM10 yeast strain | S. cerevisiae TIM10 strain growth, BacTiter-Glo luminescence, 24 h | inhibition, % at 10 µM | 1.4% of 330,000 active;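 active = inhibition of 40% or more at the single tested concentration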;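 note: wild-type TIM10 isogenic control strain grown at permissive 25 °C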
NALP1 inh = blocks the NALP1 inflammasome reconstituted in yeast. AID 2071. inhibition, % at 10 µM. 0.61% of 280,000 active. S. cerevisiae NALP1/ASC/caspase-1 growth, X-gal OD620, 72 h; in the data active = inhibition mostly above about 24%, no sharp cut-off; inactive = mostly below about 32%
tim23-1 inh = growth inhibitors of tim23-1 mutant yeast | S. cerevisiae tim23-1 growth, BacTiter-Glo luminescence, 24 h | 1.3% of 330,000 active | AID 463212 | inhibition, % at 20 µM;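 active = growth inhibition of the mutant yeast at or above 50%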;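 note: temperature-sensitive mutant grown at 25 °C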
tim10-1 inh = tim10-1 yeast growth inhibition; AID 463190; inhibition, % at 20 µM; 2.2% of 330,000 active; S. cerevisiae tim10-1 ts strain growth, BacTiter-Glo, 24 h;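 active = inhibition of at least 40%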;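 note: mutant grown at 25 °C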
NLRP3 yeast inh = blocks the NALP3 inflammasome reconstituted in yeast; Yeast reconstituted NLRP3/ASC/caspase-1, beta-gal luminescence, 24 h; inhibition, % at 10 µM; 0.39% of 330,000 active; AID 2825;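 active = inhibition of 50% or more; inactive = inhibition below 50%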
tim10-1 conf = confirmation of tim10-1 mutant yeast growth inhibitors; shares compounds with tim10-1 inh; S. cerevisiae tim10-1 ts strain growth, BacTiter-Glo, 24 h; inhibition, % at 20 µM; 56% of 7,400 active; AID 463213;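 active = inhibition of yeast growth at or above a set limit in either of two repeat tests at 20 µM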;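 note: tim10-1 mutant grown at permissive 25 °C to find synthetic lethal compounds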
TIM10 conf = TIM10 yeast growth inhibition, confirmed | AID 463215 | inhibition, % at 10 µM | shares compounds with TIM10 inh | S. cerevisiae tim10 strain growth, BacTiter-Glo luminescence, 24 h | 63% of 4,600 active;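 active = inhibition of yeast growth at or above a set limit in either of two replicates at 10 µM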; note: this counterscreen used the strain with wild-type TIM10
A number is an active result; . = inactive; / = not tested or not shown. Hits are enriched below; roughly 4.1% of the tested compounds scored in any of these assays.

SMILES	TIM10 inh	NALP1 inh	tim23-1 inh	tim10-1 inh	NLRP3 yeast inh	tim10-1 conf	TIM10 conf
Cc1ccc(-n2c(-c3cccc(C)c3)n[nH]c2=S)cc1	45.6	.	.	42.7	.	.	.
CC(C)c1cccc(C(C)C)c1NC(=O)CN1CCCC1	.	.	.	.	.	/	/
Cc1c2cnn(-c3ccccc3)c(=O)c2c(C)n1CCCC(=O)NCCN1CCN(C)CC1	.	/	.	.	.	/	/
CCc1cccc(CC)c1NC(=S)NCCc1c(C)[nH]c2ccc(C)cc12	46	.	.	45	.	42	46
O=C(CSCc1ccc(F)cc1)N1CCN(c2ccccc2)CC1	.	.	.	.	.	/	/
COC(=O)Nc1ccc(S(=O)(=O)N2CCC(Cc3ccccc3)CC2)cc1	44.5	.	.	45.0	.	39.8	.
Cc1cccc(-c2nnc3sc(-c4ccccc4C)nn23)c1	41	.	.	55	.	66	44
CCn1c(SCC(=O)NCCCN2CCCC2=O)nnc1-c1cccc(C)c1	.	/	.	.	.	/	/
COC(=O)c1ccccc1S(=O)c1snnc1C (stereo unspecified)	.	.	.	.	.	/	/
CC1(C)C(=O)C2(CCCCC2)C(=O)OC1c1ccc(O)cc1 (stereo unspecified)	43.7	.	.	45.6	.	38.3	42.5
Cc1ccc(C(=O)OCC(=O)c2c[nH]c3ccccc23)cc1	.	.	.	.	.	/	/
COc1ccc(CC(=O)N(Cc2ccccc2)C(C)C)cc1	.	.	.	.	.	/	/
O=C1Nc2ccccc2/C1=C/c1cccnc1	51	.	.	49	.	36	32
COc1ccccc1C(=O)Nc1c(C)cc(Br)cc1C	.	.	.	.	.	/	/
CC(C)Cn1cnc2c1c(=O)[nH]c(=O)n2Cc1ccccc1	.	.	.	.	.	/	/
CC(C)c1ccc(/C=c2\sc3nc(-c4ccncc4)nn3c2=O)cc1	43.7	.	.	49.3	.	30.1	.
Cc1ccccc1S(=O)(=O)c1c(C)cc(C)n(C(C)C)c1=O	52	.	.	41	.	34	.
COC(=O)c1c(N2C(=O)CC(Sc3ccccc3C(=O)O)C2=O)sc2c1CCCC2 (stereo unspecified)	46	.	.	46	.	47	.
O=C(/C=C/c1cn(-c2ccccc2)nc1-c1cccnc1)c1ccco1	48	.	.	57	.	48	41
O=C(Nc1ccc(Cl)cc1)N(Cc1cccs1)Cc1cccs1	57.2	.	.	47.2	.	41.0	.
CCCCCn1c(N2CCOCC2)nc2c1c(=O)n(CC(N)=O)c(=O)n2C	.	.	.	.	.	/	/
O=C(CSc1nnc(-c2ccco2)n1-c1ccccc1Cl)Nc1cccc(C(=O)O)c1	.	.	.	.	.	/	/
CCc1nccn1S(=O)(=O)c1ccccc1[N+](=O)[O-]	44	.	.	50	.	62	57
COc1ccc(OC)c(S(=O)(=O)CC(=O)c2cc3ccc(OC)cc3oc2=O)c1	.	.	.	.	.	/	/
O=C(/C=C/c1ccc(Cl)cc1)Nc1ccccc1N1CCOCC1	.	.	.	.	.	/	/
SMILES	TIM10 inh	NALP1 inh	tim23-1 inh	tim10-1 inh	NLRP3 yeast inh	tim10-1 conf	TIM10 conf
CCOC(=O)c1cnc2c(ccc3ccccc32)c1NCCN(C)C	77	.	.	55	.	50	50
CC1CCN(c2nc3nonc3nc2Nc2ccc(F)cc2)CC1	44.7	.	.	41.3	.	43.8	.
O=C1C(Cl)=C(Nc2ccc(O)cc2)C(=O)c2ccccc21	44.9	.	.	48.9	.	44.6	51.5
CC1CCN(S(=O)(=O)c2ccc(NC(=O)[C@@H]3CCCN3C(=O)c3cccs3)cc2)CC1	.	/	.	.	.	/	/
CCOC(=O)C1CCN(C(=O)C2CCCN(c3ncnc4c3nc3n4CCCCC3)C2)CC1 (stereo unspecified)	.	.	.	.	.	/	/
CC(C)COc1cccc(C(=O)NC(=S)NCc2cccnc2)c1	43	.	.	47	.	.	.
Oc1ccccc1CN1CCC(C(O)(c2ccccc2)c2ccccc2)CC1	50.5	.	.	42.9	.	35.9	41.3
CC(=O)Nc1cccc(/C(C)=N\NC(=O)c2ccc(Cn3nc([N+](=O)[O-])c(Cl)c3C)o2)c1	.	.	.	.	.	/	/
Cc1ccc2nc(NC(=O)c3ccc(Cn4cc(Cl)cn4)o3)sc2c1	51	.	.	46	.	.	33
COC(=O)C1CCN(C(=O)c2sc3nc(-c4ccc(F)cc4)cn3c2C)CC1	55	/	.	70	.	64	35
Cc1ccc(C(=O)Nc2ccc(S(=O)(=O)N3CCc4ccccc43)cc2)o1	52	.	.	49	.	33	43
Cc1cc(C)n(-c2nc(-n3nc(C)cc3C)c3c4c(sc3n2)COC(C)(C)C4)n1	41	.	.	50	.	34	.
COc1ccc(C(CNC(=O)c2ccc(-c3nc4ccccc4s3)o2)N2CCCC2)cc1 (stereo unspecified)	.	/	.	.	.	/	/
CCOC(=O)C1C(c2cccc(F)c2)NC(=S)NC1(O)C(F)(F)F (stereo unspecified)	.	.	.	.	.	/	/
CCOc1cccc(-c2csc(C3COc4ccccc4O3)n2)c1 (stereo unspecified)	/	.	/	/	/	/	/
Cc1ccc(-c2nc(N)sc2C)cc1	.	.	.	.	.	/	/
O=C1c2cccc3c([N+](=O)[O-])ccc(c23)C(=O)N1c1nccs1	69	.	.	84	.	73	96
CCOc1ccc(CN(C(=O)c2ccccn2)c2ccc(OC)c(Cl)c2)cc1	.	.	.	.	.	/	/
Cc1ccc(S(=O)(=O)CCC(=O)c2ccc(O)cc2O)cc1	55	.	.	54	.	47	50
O=C(Oc1cccnc1)c1ccccc1[N+](=O)[O-]	50	.	.	52	.	33	33
Cc1cc(C)nc(N/N=C2/CCCC/C2=C\c2ccccc2)n1	.	.	.	.	.	/	/
CC(=O)NC1C(c2nc3ccccc3s2)=C(c2ccccc2)C(=O)N1c1ccc(C)cc1 (stereo unspecified)	50.7	.	.	53.4	.	50.5	37.0
Cc1ccc(NCc2nnc(SCC(N)=O)o2)c(C)c1	.	.	.	.	.	/	/
CCn1cnc2cc(NCc3ccc(C)cc3)ccc21	.	.	.	.	.	/	/
CC1Cc2ccccc2N1C(=S)NC(=O)c1ccc(Cl)cc1Cl (stereo unspecified)	49.9	.	.	44.0	.	45.5	.
CCOC(=O)C1CCN(S(=O)(=O)c2cccc(-c3cn4ccccc4n3)c2)CC1	.	.	.	.	.	/	/
Cc1noc(C)c1S(=O)(=O)Nc1ccccc1Oc1ccccc1	.	.	.	.	.	/	/
C#CCn1cc(/C=N/Nc2nc3ccccc3[nH]2)c2ccccc21	.	.	.	.	.	/	/

Assay outcomes from PubChem BioAssay.
